Our source for the activation values is PubChem BioAssay (NCATS).

Each structure is given as a SMILES string. Several values for one entry are separate records, joined by “and”; a condition that tells them apart may be missing. Identical values can stand only once. Inconclusive results are not listed. Activity calls are given as the source filed them. Calls come from the whole dose curve; as a rule, active = well fitted activation curve with a large enough effect in the signal ratio; inconclusive = small, poorly fitted or top-dose-only effect, or a change in a side signal; inactive = flat fitted curve, though single readings scatter; the % refers to the signal ratio.

A short description of the test: qHTS assay for small molecule activators of the nuclear factor-kappa B (NF-kB) signaling pathway (AID 651749). Note: series mostly up to about 77 µM; % of control where 0% means no effect. The note with it: NF-kB-bla ME-180 cells, beta-lactamase FRET ratio, 16 h; stronger effect = higher value. The source says:
National Center for Advancing Translational Sciences [NCATS] NIH Chemical Genomics Center [NCGC] U.S. Environmental Protection Agency [EPA] National Institutes of Environmental Health Sciences [NIEHS] National Toxicology Program [NTP] Assay Overview: Transcription factors and their stimulated target gene expression play pivotal roles across many cellular processes including responses to environmental stimuli. Proper regulation of associated pathways is critical to maintain cell health and function. Constitutive activation of transcription factor pathways has been implicated in tumors as it may block cellular functions such as apoptosis and lead to invasion and metastasis. One important transcription factor that stimulates gene expression in response to cytokines, UV radiation, and other stimuli is nuclear factor-kappa B (NF-kB). To measure activation of the NF-kB pathway, the NF-kB-bla ME-180 cell line stably expressed beta-lactamase reporter gene under the regulation of a NF-kB response element was obtained from Invitrogen. This assay allows measurement of the NF-kB pathway activity induced by compounds in a ME-180 cell line. This system quantitates NF-kB activity using a FRET-based assay system where beta-lactamase expression disrupts FRET, allowing for fluorescent measurement of activity.
Assay Protocol Summary: For toxicology screening, 2,000 cells in 5 uL/well were dispensed into black, clear-bottom 1536-well plates using a Multidrop Combi (Thermo Scientific) dispenser. Following transfer of 23 nL compound or DMSO vehicle by a pin tool, the plates were incubated 16 hr at 37C and 5% CO2.
For the compound `C[C@]12CCC(=O)C=C1CC[C@@H]1[C@@H]2C(=O)C[C@@]2(C)[C@H]1CC[C@]2(O)C(=O)CO`, the activation is -0.64% (inactive).

Turning to `O=c1[nH]c(=O)n([C@H]2C[C@H](O)[C@@H](CO)O2)cc1Br`, the activation is 0.708% (inactive).

In the case of `Nc1ncn([C@@H]2O[C@H](CO)[C@@H](O)[C@H]2O)c(=O)n1`, the activation was -3.34% (inactive) and -0.684% (inactive).

Take `O=C(O)CCCCCCCC(=O)O`: the activation was 0.884% (inactive).

Turning to `CC(=O)[C@@]1(O)CC[C@H]2[C@@H]3CCC4=CC(=O)CC[C@]4(C)[C@H]3CC[C@@]21C`, the activation is 0.354% (inactive).

As for `CCCCOCCOCCOCc1cc2c(cc1CCC)OCO2`, the activation was -2.78% (inactive) and 0.8% (inactive).

With `NC(=O)N1c2ccccc2C=Cc2ccccc21`, the activation is -0.533% (inactive) and -3% (inactive).

Turning to `Cc1ccc(S(=O)(=O)NC(=O)NN2CCCCCC2)cc1`, the activation was -1.9% (inactive).

As to `CC(C)(Oc1ccc(CCNC(=O)c2ccc(Cl)cc2)cc1)C(=O)O`, the activation was -0.302% (inactive).

With `CC(=O)Nc1nnc(S(N)(=O)=O)s1`, the activation is 1.13% (inactive).
